Myeloid diff 2 – compounds promoting myeloid differentiation | ER-HoxA9 myeloid progenitors, lysozyme-GFP differentiation, flow cytometry | calls only at 10 µM | 360,000 tested, 1% active;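 active = normalized GFP-positive differentiation at or above the plate's own cutoff, the solvent-only control mean plus 3 SD; inconclusive = no clear call, values can overlap the other calls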;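 note: cells exposed to compound for four days before flow analysis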
RTF Ca sens inh – cardiac RTF calcium desensitization; IANBD-labeled cardiac RTF, Ca2+ fluorescence; inhibition, % at 7.15 µM; 340,000 tested, 0.12% active; AID 493244;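 active = inhibition above the mean inhibition of all tested compounds plus 3 SD, cut at about 17% in these data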;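 note: assay run at fixed EC70 calcium of 1.6 mM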
cardiac RTF act – cardiac RTF calcium sensitization; P19429+P45379; IANBD-labeled TnC RTF fluorescence at EC20 calcium; 0% EC20 calcium, 100% full calcium; activation, % at 7.2 µM; 340,000 tested, 0.24% active;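 active = activation above the mean over all tested compounds plus 3 SD, cut at about 30% in these data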;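 note: rise in fluorescence read as greater calcium sensitivity of cardiac thin filaments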
CRFR2-BP ag – CRF-BP/CRF-R2 complex agonism; 350,000 tested, 0.46% active; activation, % at 13.2 µM; HEK293 CRF-R2/CRF-BP, calcium dye fluorescence (FLIPR); percent of saturating CRF peptide response;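 active = activation of at least 50%, plus an integration ratio under a set limit after plate pattern correction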
CRFBP-R2 block – CRF-BP/CRF-R2 complex antagonism. HEK293 CRF-R2/CRF-BP, CRF-induced calcium fluorescence. inhibition, % at 11.8 µM. 350,000 tested, 0.59% active;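 active = inhibition of the ligand-induced calcium signal above about 50% at the single tested concentration, limit read from the data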
Hits are given with their value; n = inactive; u = inconclusive; x = no result given; + = active, no number. A selection: hits, their analogues and other compounds. The true share with any hit is near 2.2%.

SMILES | Myeloid diff 2 | RTF Ca sens inh | cardiac RTF act | CRFR2-BP ag | CRFBP-R2 block
Cc1ccc(N2CCN(C(=S)c3ccc(-c4ccccc4[N+](=O)[O-])o3)CC2)cc1 | n | n | n | n | n
Cn1cc([C@@H]2C[C@H]3CN(Cc4cccc(Cl)c4)C(=O)[C@]34CCCN24)c2ccccc21 | n | n | n | n | n
COc1ccc(CNC(=O)c2ccc(CS(=O)Cc3ccc(Cl)cc3)o2)cc1 (stereo not drawn) | n | n | n | n | n
O=C1CSC(c2ccccc2F)N1c1cc(Cl)ccc1O (stereo not drawn) | n | n | n | n | 53
COc1cccc(-c2sc3ccccc3c2-c2ccc(OCCN3CCCC3)cc2)c1 | n | n | n | n | n
CC(=O)c1cccc(NC(=O)c2c(-c3c(F)cccc3Cl)noc2C)c1 | n | n | n | n | n
Cc1nn(CCOc2ccccc2)c(=O)n1-c1ccc(F)cc1 | n | n | n | n | n
Cc1noc(C)c1COC(=O)c1cc(C)n(-c2ccccc2)c1C | n | n | n | n | 50
CCCN1CCN(C2CCCCC2NS(=O)(=O)c2ccc(Cl)cc2)CC1 (stereo not drawn) | n | n | n | n | 50.8
C[C@@H]1CN([C@H](C)CO)C(=O)c2cc(NC(=O)Nc3ccc(C(F)(F)F)cc3)ccc2O[C@H]1CN(C)C(=O)Nc1ccc(F)cc1 | + | n | n | n | n
COc1ccc(NC(=O)CCN2C(=O)c3ccncc3C2=O)cc1OC | n | n | n | n | n
COc1cccc(CN2C(=O)C(C)N(C(=O)c3ccccc3)c3ccccc32)c1 (stereo not drawn) | n | n | n | n | 116
NC(=O)c1ccc(NCC2COc3ccccc3O2)c([N+](=O)[O-])c1 (stereo not drawn) | n | n | n | n | 92
CCOC(=O)Cc1csc(NC(=O)c2ccc(Br)o2)n1 | n | n | n | n | n
CC(C)CNC(=O)c1cccc(NC(=O)c2ccccc2-c2ccccc2C(=O)O)c1 | n | n | n | n | n
O=C(/C=C/c1cc(Br)ccc1F)OCC(=O)N1CCCC1 | n | n | n | n | n
COc1ccc(CN2C(=O)C(C)N(C(=O)c3c(F)cccc3F)c3ccccc32)cc1 (stereo not drawn) | n | n | n | n | n
N#Cc1cccc(C(c2nnnn2C2CCCC2)N2CCC(Cc3ccccc3)CC2)c1 (stereo not drawn) | n | n | n | n | n
CNC(=O)c1cc(C(=O)c2ccc(C(F)(F)F)cc2)c[nH]1 | + | n | n | n | n
Cc1ccc(Nc2nc(Cl)c(C=O)s2)cc1Cl | + | n | n | n | n
Cc1cccc(-n2ccnc2SCC(=O)Nc2nnc(C)s2)c1 | n | n | n | n | n
N#CNC(=Nc1cccc(F)c1)SCc1ccccc1F | n | n | n | n | 85
Cc1ccc(/C=C\c2nccc3c2[nH]c2ccccc23)cc1 | + | n | n | n | n
CCOc1ccc2nc(NC(=S)N(C)C)sc2c1 | + | n | n | n | n
CN1C=CC2=C(C#N)C(N)C(C#N)(C#N)C(c3ccccc3)C2C1 (stereo not drawn) | n | n | 40 | n | n
SMILES | Myeloid diff 2 | RTF Ca sens inh | cardiac RTF act | CRFR2-BP ag | CRFBP-R2 block
Cc1cccc(C)c1-n1c(C)nn(CCOc2ccccc2)c1=O | + | n | n | n | n
O=C(C1=C(O)C(=O)N(CCN2CCOCC2)C1c1ccc(F)cc1)c1cc2ccccc2o1 (stereo not drawn) | n | n | n | n | n
Cc1ccc(S(=O)(=O)CCC(=O)O)cc1C | + | n | n | n | n
NC(=S)NN=C1CCSCC1 | n | n | n | n | n
CSC[C@H](NC(=O)COc1cc2c(c3oc(=O)c(C)c(C)c13)CCC(C)(C)O2)C(=O)O | n | n | n | n | n
Cc1ccccc1CSc1nnc(-c2ccco2)n1Cc1ccco1 | + | n | n | n | n
Cc1ccc(CN(C(=O)c2ccccc2[N+](=O)[O-])C2CCS(=O)(=O)C2)o1 (stereo not drawn) | u | n | n | n | 57.6
COc1ccc(/C=N/NC(=O)c2cccc(NC(C)=O)c2)c(OC)c1 | n | n | n | n | n
C=C1[C@@H](O)[C@H](CC(C)C)N(Cc2ccccc2Br)S1(=O)=O | n | n | n | n | n
Cc1ccc(S(=O)(=O)N2CCCN(C(=O)CNC(=O)c3cccc(C)c3)CC2)cc1 | n | n | n | n | n
N#Cc1cccc(C(c2nnnn2C2CCCC2)N2CCCCCC2)c1 (stereo not drawn) | n | n | n | n | 53.2
Cc1ccc(NC(=O)c2ccc(COc3ccccc3[N+](=O)[O-])o2)nc1 | + | n | n | n | n
CNC(=O)c1cc(C(=O)c2ccc(C(F)(F)F)cc2F)c[nH]1 | n | n | n | n | n
O=Cc1ccc(C(=O)OCC(=O)NC(=O)Nc2ccccc2F)cc1 | n | n | n | n | n
O=c1c2ccccc2nc(-c2ccc(Cl)c(Cl)c2)n1O | n | n | n | 55 | n
O=C(NCCCN1CCCC1=O)c1cc2nc(-c3ccco3)cc(C(F)(F)F)n2n1 | n | n | n | n | n
COc1cccc(C2=CC(c3ccccc3)n3nnnc3N2)c1 (stereo not drawn) | n | n | n | n | n
CCCN1CCN(C2CCCCC2NS(=O)(=O)c2ccccc2)CC1 (stereo not drawn) | n | n | n | n | n
Cc1nc2ccc(C(=O)N3CCN(Cc4ccccc4)CC3)cc2[nH]1 | n | n | n | n | n
Fc1ccc(CSc2ccc3nnc(-c4cccs4)n3n2)cc1 | n | n | n | n | n
N#C/C(=C(/O)c1cccc(F)c1)c1nc2ccccc2s1 | n | n | n | 51 | n
O=C(CCCn1c(SCC(=O)NC2CCCCC2)nc2ccccc2c1=O)NCC1CCCO1 (stereo not drawn) | n | n | n | n | n
O=C(NCCC1CCCCN1S(=O)(=O)c1ccc(F)cc1)C(=O)Nc1ccccc1F (stereo not drawn) | n | n | n | n | n
Cc1nn2c(COc3ccc(NC(=O)c4ccccc4Cl)cc3)nnc2c2ccccc12 | + | n | n | n | n
CCC1CCCCN1CC(=O)c1c(C)[nH]c2ccccc12 (stereo not drawn) | n | n | n | 106.6 | n
SMILES | Myeloid diff 2 | RTF Ca sens inh | cardiac RTF act | CRFR2-BP ag | CRFBP-R2 block
COc1ccc(C2Nc3ccccc3C(=O)N2c2ccccc2)cc1CSc1ccccn1 (stereo not drawn) | n | n | n | n | 57.8
O=C(CCCCCCCC(=O)N1CCCCCC1)N1CCCCCC1 | n | n | n | n | n
COc1ccc(Cl)cc1NC(=O)NC(C)C | n | n | n | n | n
O=C1C2C3C=CC(C3)C2C(=O)N1c1cccc(N2C(=O)C3C4C=CC(C4)C3C2=O)n1 (stereo not drawn) | n | n | n | 73 | n
N#CC1=C(N)Oc2cc(O)c(Cl)cc2C1c1ccccc1F (stereo not drawn) | n | n | 33 | 192 | n
CCCn1c(=O)c(C(=O)NNC(=O)c2ccc(Cl)cc2Cl)c(O)c2ccccc21 | n | n | n | 70 | n
CC(=O)NCCCNC(=S)NCCCN(Cc1ccc(Cl)cc1)c1ccc(Br)cn1 | n | x | x | x | x
CC(OC(=O)/C(C#N)=C/c1ccc(N(C)C)cc1)C(=O)N(C)Cc1ccccc1 (stereo not drawn) | n | n | 30 | 63 | n

Source: PubChem (several laboratories)
